Assay outcomes (PubChem BioAssay)
An excerpt weighted towards active compounds, which were near 2.4% of everything screened.
Cruzain Triton: cruzain (T. cruzi) inhibition with detergent | P25779 | purified cruzain, Z-FR-AMC fluorescence, 0.01% Triton | Potency, µM, inactives show max response, negative = inhibition, hits mostly inhibitors | 0.43% of 200,000 active | AID 1478;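 further: plate controls were neutral wells for no effect and buffer without enzyme for full effect; nearly all actives have a fitted effect of over 40% in size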
Target sequence (P25779 123-467 limits assumed): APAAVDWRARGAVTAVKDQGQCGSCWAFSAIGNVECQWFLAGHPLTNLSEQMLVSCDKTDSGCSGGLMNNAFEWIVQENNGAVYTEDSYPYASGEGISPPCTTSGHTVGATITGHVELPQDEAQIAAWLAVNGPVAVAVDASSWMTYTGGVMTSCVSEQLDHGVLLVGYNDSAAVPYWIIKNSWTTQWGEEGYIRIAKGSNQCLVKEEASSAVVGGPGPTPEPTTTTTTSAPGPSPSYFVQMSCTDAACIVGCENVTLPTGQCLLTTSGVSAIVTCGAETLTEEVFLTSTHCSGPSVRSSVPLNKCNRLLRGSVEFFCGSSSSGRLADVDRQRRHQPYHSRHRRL
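Cruzain (1.5 nM) preincubated 15 min at RT with compound in 100 mM sodium acetate pH 5.5, 5 mM DTT, 0.01% Triton X-100. Reaction started with 2 uM Z-FR-AMC; AMC fluorescence (ex 360/em 450 nm) change over 60 s gave rate.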
Cruzain inh noDet: blocks cruzain activity in detergent-free assay; P25779; purified cruzain, Z-FR-AMC fluorescence, no detergent; Potency, µM, for inactives: max response, negative = inhibition, usual class: inhibitors; 2.3% of 200,000 active;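 further: plate controls were enzyme without inhibitor for no effect and buffer without enzyme for full effect; nearly all actives have a fitted effect of over 40% in size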
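Purified cruzain at 1.5 nM, pre-incubated 15 min with compound at room temperature in 100 mM sodium acetate pH 5.5, 5 mM DTT, 0.00005% Triton X-100. Reaction started with 2 uM Z-FR-AMC; AMC fluorescence increase over 60 s gives rate.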
Starred values were filed as active, the others as inactive; ? = inconclusive; ! = not active in a repeat. The call rests on the fitted dose curve; in most records, active means well fitted curve in the direction sought with a large enough effect; inconclusive means small, poorly fitted or top-dose-only effect, or another doubt; inactive means no such curve, though single readings can be large; an effect the other way counts as inactive or inconclusive. Potency means the concentration at half of the fitted maximal effect.

SMILES	Cruzain Triton	Cruzain inh noDet
O=C(c1ccco1)[C@@H]1[C@@H]2C(=O)N(c3ccc(F)cc3)C(=O)[C@@H]2[C@H]2C=Cc3ccccc3N21	-6.3%	25.1µM*
COc1ccc(-c2csc(N3CCC(c4ccccc4)C3)n2)cc1 (stereo not given)	1.9%	-6.1%
O=C(COC(=O)c1cccc(N2C(=O)c3ccccc3C2=O)c1)Nc1ccccc1	-1.9%	5.6%
CCC(C)c1ccc(OCCn2cc(/C=N/NC(=O)CSc3nnc(C)s3)c3ccccc32)cc1 (stereo not given)	0.7%	3.98µM*
COc1ccc2nc(NC(=O)Cc3cccs3)sc2c1	0.3%	-13.2%
COc1ccccc1NS(=O)(=O)c1cc(NC(=O)/C=C/c2cccs2)ccc1N1CCOCC1	-8.0%	25.1µM*
CCOc1ccc2nc(SCC(=O)N3c4ccccc4Sc4ccccc43)c(C#N)cc2c1	-1.0%	3.98µM*
CCOc1ccccc1CNC(=O)C1CCN(S(=O)(=O)c2c(C)noc2/C=C/c2ccc(C)cc2)CC1	0.9%	-12.1%
CC(=O)[C@H]1[C@H](C#N)CC2C3CC=C4C[C@@H](O)CCC4(C)C3CCC21C (stereo not given in full)	-3.5%	-9.2%
Cc1nn(C(C)C(=O)NCc2cccc(F)c2)c(=O)c2c1sc1ccccc12 (stereo not given)	?	-2.5%
CCc1ccc(S(=O)(=O)c2c[nH]c3cc(OC)c(OC)cc3c2=O)cc1	-2.4%	17.5%
CCCCSc1nc2c(cnn2-c2ccc(C)c(C)c2)c(=O)[nH]1	2.4%	20µM*
Cc1c(Cl)cccc1-n1ncc(C(=O)N2CCc3ccccc3C2)c1C1CCN(C(=O)OC(C)(C)C)CC1	-0.8%	-5.7%
CCOc1ccc(C(=O)COC(C)=O)cc1	2.0%	-6.7%
Cc1cccc2cc(C#N)c(SCC(=O)NCc3cccs3)nc12	-2.5%	6.31µM*
O=C(O)c1ccc(/C=N/NC(=O)c2cc(-c3cccs3)nc3ccccc23)cc1	-10.2%	12.7%
O=C(COc1ccc2c(C(F)(F)F)cc(=O)oc2c1)NCc1cccs1	-1.0%	-15.2%
NC(=O)OC[C@H](O)COc1ccc(Cl)cc1	1.2%	-6.1%
O=C1C2CC=CCC2C(=O)N1c1nc2n(n1)C(c1ccccc1)CC(c1ccccc1)N2 (stereo not given)	-3.2%	?
COC(=O)c1ccc(NC(=O)CN2C(=O)c3cccc4cccc2c34)cc1	0.9%	1.6%
Cc1ccc(-c2nnc(SCC(=O)n3c4c(c5ccccc53)CCCC4)o2)cc1	1.5%	-18.4%
Cc1ccc(C)n1NC(=O)c1ccc(Cl)cc1Cl	-2.1%	12.6µM*
COc1ccc(-c2noc(N3CCC(C(=O)Nc4ccc(C)c(F)c4)CC3)n2)cc1OC	-0.8%	4.2%
CN(C)C(=O)c1ccc(-c2nccc(-n3ccnc3)n2)cc1	4.5%	-1.6%
COc1cccc(CNC(=O)c2cc(S(=O)(=O)N3CCCCC3)c[nH]2)c1	-2.8%	4.4%
SMILES	Cruzain Triton	Cruzain inh noDet
Cc1cc(C)cc(C(=O)NC(=S)Nc2ccc(-c3cc4ccccc4oc3=O)cc2)c1	-1.5%	10µM*
O=C(c1ccccc1)c1ccc2nc(-c3ccc(NC(=O)c4ccccc4Br)cc3)[nH]c2c1	-2.8%	2.5%
Cc1ccc(C)c(NC(=O)Cn2c(=O)n(Cc3ccc4c(c3)OCO4)c(=O)c3ccc(C(=O)NC4CCCCC4)cc32)c1	-0.3%	-10.9%
O=C1CSC(c2cn(-c3ccccc3)nc2-c2cc3ccccc3oc2=O)N1Cc1ccccc1 (stereo not given)	28.2µM*	?
Cc1nc(NC(=O)c2ccccc2)sc1-c1csc(Nc2cccc(F)c2)n1	4.7%	?
CCOC(=O)c1cccc(NC(=O)NCc2cccn2Cc2ccccc2)c1	0.3%	-6.7%
COc1ccc(/C=C/C(=O)Nc2ccc(-c3nnc4n3CCCCC4)cc2)c(OC)c1	14.1µM*	-26.9%
Cc1ccc(C2=N/C(=C\N3CCCCC3)C(=O)O2)cc1	-8.7%	-9.3%
CC(C)=CCc1c2c(c3occ(-c4ccc(O)cc4)c(=O)c3c1O)C=CC(C)(C)O2	-8.6%	?
CCCCC[C@H](O)/C=C/C1=C(C/C=C\CCCC(=O)O)C(=O)CC1	-7.9%	1.0%
CN(Cc1ccccc1)C(=O)CSc1nc2ccccc2n1Cc1ccccc1F	-1.4%	-6.1%
CCc1nnc(NC(=O)CSc2nc(-c3ccccc3)cc(-c3ccc(OC)cc3)c2C#N)s1	-3.1%	12.6µM*
O=C(OCC(=O)c1ccc([N+](=O)[O-])cc1)/C(=C/c1ccc(Cl)cc1)NC(=O)c1ccccc1	2.82µM*	15.8µM*
COc1ccc(/C=C2\CCCC3C2=NC(=S)NC3c2ccc(OC)cc2)cc1 (stereo not given)	-5.0%	25.1µM*
Cc1ccc(-c2ccc(CCC(=O)O)n2-c2cccc(C)c2C)cc1	-20.6%	29.1%
COC(=O)N1CCC2(CC1)CN(c1cccc(-c3ccccc3)c1)C2	0.2%	?
O=C(CNc1ccc2c(c1)OCO2)N/N=C\c1cn(Cc2ccccc2)c2ccccc12	-7.7%	12.6µM*
Cc1nc2nc[nH]n2c(=O)c1CCC(=O)Nc1ccc(F)cc1	3.4%	10.8%
O=C(Nc1ccccc1)/C(=C/c1ccccc1)c1ccccc1	-3.0%	12.6µM*
CCOC(=O)c1c(S(=O)(=O)N2CCC(C(=O)Nc3ccc(C)cn3)CC2)c(C)n(C)c1C	3.5%	-14.5%
CCOC(=O)c1c(NC(=O)C2c3ccccc3Oc3ccccc32)sc(C(N)=O)c1C	2.2%	-24.3%
O=c1c(-c2ccc(Cl)cc2)nc2cnc(N3CCNCC3)nc2n1CCc1ccccc1	0.1%	25.2%
O=C1CCCC2=C1C(c1ccc(Br)cc1)c1c([nH]c(=S)[nH]c1=O)N2 (stereo not given)	17.8µM*	15.8µM*
Cc1cc2cc(CNC(=O)Nc3cccc(Cl)c3)ccc2n1C	2.1%	12.6µM*
Cc1noc(C)c1C(=O)OCC(=O)NC(c1ccccc1)c1ccccc1	0.7%	-4.6%
SMILES	Cruzain Triton	Cruzain inh noDet
Cc1ccc(N(CC(=O)N/N=C/c2ccc(OC3CSC3)cc2)S(=O)(=O)c2ccccc2)c(C)c1	-4.9%	15.8µM*
COc1ccc(NC(=O)c2cc(Cl)ccc2Cl)c([N+](=O)[O-])c1	-4.5%	-5.4%
CCCC[C@@H](C=O)NC(=O)[C@H](CC(C)C)NC(=O)[C@H](CC(C)C)NC(C)=O	?	0.0032µM*
Cc1cc(OCC(=O)Nc2sc3c(c2C#N)CCC(C)C3)ccc1Cl (stereo not given)	-0.4%	6.5%
CCn1c(-c2cc(-c3cccc(OC)c3)nc3ccccc23)n[nH]c1=S	-12.7%	5.2%
CCOC(=O)Cc1ccc(NC(=O)NCc2cccn2Cc2ccccc2)cc1	-5.5%	-4.3%
CC(C)C(=O)Nc1nnc(SCC(=O)N2c3ccccc3CC2C)s1 (stereo not given)	10µM*	31.6µM*
COc1ccc(C2CC(c3ccccc3)=NN2C(=O)COC(=O)c2cnc(Cl)c(Cl)c2)cc1 (stereo not given)	-3.3%	5.01µM*
O=[N+]([O-])c1ccc(N/N=C\c2ccccc2OCc2ccccc2)cc1	-3.4%	25.1µM*
C=CCCC	8.8%	-10.4%
COc1ccc(C2=C(C)C(=O)N(Cc3ccc(C(=O)Nc4cc(C)ccc4C)cc3)S2(=O)=O)cc1	-8.1%	?
COc1ccc2oc(=O)c(/C(C)=N/Nc3nc(-c4cc(C)ccc4C)cs3)cc2c1	-21.1%	12.6µM*
CCCC(C)C(=O)Nc1nc(C)c(-c2csc(Nc3ccccc3OC)n2)s1 (stereo not given)	4.8%	?
CCN(CC)c1ccc(C(=O)OCC(=O)Nc2cc3oc4ccccc4c3cc2OC)cc1	-16.7%	12.6µM*
CN(C)S(=O)(=O)c1cccc(C(=O)N2CCc3ccccc32)c1	0.2%	-7.2%
COc1ccccc1CN1CC[C@@]2(CCCN(C(C)=O)C2)C1	-1.4%	-13.7%
COc1ccc(C2CC(c3ccccc3)=NN2C(=O)COC(=O)c2ccc(Cl)nc2)cc1 (stereo not given)	-4.9%	-27.6%
